# “And” between values parts separate entries of the source, which are not always exact repeats. Equal values may be shown once. Results filed as inconclusive are left out. A structure can be active in one record and inactive in another. The source made the active and inactive calls. The calls were made as follows, unless noted: active = hit-call score of the fitted dose curve at least 0.9, where 1 is the maximum; inactive = score below 0.9.
# How the values were obtained:
# [1] = UKN2_HCS_IMR90_cell_viability: Viability Assessment in the University of Konstanz (UKN) Leist Lab Neural Crest Cell Migration Assay in human induced IMR90 Pluripotent Stem Cells (UKN2) (AID 2284233);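 also: viability of neural crest cells differentiated from IMR90 iPSC measured by calcein-AM fluorescence imaging; cells exposed to compound for 24 h after a 24 h migration phase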
# How it was run: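 Human IMR90-derived neural crest cells were allowed to migrate for 24 h into a cell-free zone, then exposed to test chemicals for 24 h. Calcein-AM and Hoechst staining with high-content imaging gave viability, analysed against DMSO baseline.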
# [2] = CCTE_Mundy_HCI_hNP1_Pro_ResponderAvgInten: CCTE's Proliferation Assay in human neuroprogenitor cells, Mundy Lab (AID 2284224; active = hit-call score of the fitted dose curve at least 0.9, where 1 is the maximum;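 also: human neural progenitor cells hNP1 derived from WA09 embryonic stem cells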)
# How it was run: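 Proliferation was scored as BrdU labelling intensity in human neural progenitors derived from WA09 embryonic cells, measured 26.25 hours after chemical dosing. Activity was fitted relative to DMSO.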
# [3] = BSK_BT_PBMCCytotoxicity: PBMC Cytotoxicity Assessment in the BioMAP Diversity Plus: BT Assay (AID 2284225); conditions: primary human B cells with PBMC;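 also: PBMC viability measured by Alamar Blue dye reduction fluorescence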
# Method: (§1) BSK_BT is a cell-based, multiplexed-readout assay that uses B cell and peripheral blood mononuclear cells, a human vascular primary cell co-culture, with measurements taken at 24 hours after chemical dosing in a microplate: 96-well plate.BSK_BT_PBMCCytotoxicity is an assay component measured in the BSK_BT assay. It measures dehydrogenase activity, a form of viability reporter, as detected with fluorescence intensity signals by Alamar Blue Reduction technology.Data from the assay component BSK_BT_PBMCCytotoxicity was analyzed at the endpoint, BSK_BT_PBMCCytotoxicity, in the positive analysis fitting direction relative to DMSO as the negative control and baseline of activity. […]
# (§2) The levels of cell surface (or secreted, indicated by the prefix "s") biomarker endpoints were measured by ELISA. Overt cytotoxicity to cells in confluent adherent cultures (all systems other than the BT system) was assessed by measuring total protein levels using sulforhodamine B (SRB) staining in parallel cultures at the time of biomarker measurements, indicated as SRB endpoints. For proliferation assays for adherent cell types, individual cell types are cultured at sub-confluence and relative cell numbers quantified by SRB staining at time points optimized for each system (48 h: 3C and CASM3C systems; 72 h: BT and HDF3CGF systems; 96 h: SAg system). […] Plates were read after 6 h.
# [4] = read-out: Secreted IgG (sIgG), gene 3500; assay: BSK_BT_sIgG: BioMAP Diversity Plus: BT Assay for Secreted IgG (sIgG) Biomarker Activity (AID 2284226); conditions: primary human B cells with PBMC
# How it was run: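 Read-out: ELISA for secreted IgG after 24 h of chemical exposure in a B cell plus PBMC co-culture. Values reflect upward-direction fitting against DMSO negative controls.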
# [5] = BSK_BT_Bcell_Proliferation: Viability Assessment in the BioMAP Diversity Plus: BT Assay for B cell Proliferation (AID 2284227); conditions: primary human B cells with PBMC
# Method: as §1, with “plate.BSK_BT_Bcell_Proliferation” for “plate.BSK_BT_PBMCCytotoxicity”, “protein content,” for “dehydrogenase activity,”, “absorbance” for “fluorescence intensity”, “Sulforhodamine staining” for “Alamar Blue Reduction”, “BSK_BT_Bcell_Proliferation” for “BSK_BT_PBMCCytotoxicity”, “BSK_BT_Bcell_Proliferation,” for “BSK_BT_PBMCCytotoxicity,”
# as §2
# [6] = read-out: Interleukin 6 (IL6), IL6 (gene 3569); assay: BSK_BT_xIL6: BioMAP Diversity Plus: BT Assay for Interleukin 6 (IL6) Biomarker Activity (AID 2284228); conditions: primary human B cells with PBMC
# How it was run: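 Readout: secreted IL-6 via Luminex xMAP multiplex, 24 h post-dosing. System: primary human B cells co-cultured with PBMC. Signal change scored relative to DMSO vehicle, positive fitting direction.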
# [7] = read-out: Interleukin 17A (IL17A), IL17A (gene 3605); assay: BSK_BT_xIL17A: BioMAP Diversity Plus: BT Assay for Interleukin 17A (IL17A) Biomarker Activity (AID 2284229); conditions: primary human B cells with PBMC
# How it was run: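 Luminex xMAP readout of secreted IL-17A; human B cell + PBMC co-culture; 24 h post-dose; positive-direction fit vs DMSO negative control.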
# [8] = read-out: Tumor necrosis factor (Homo sapiens) (UniProt P01375); assay: BSK_BT_xTNFa: BioMAP Diversity Plus: BT Assay for Tumor necrosis factor alpha (TNF-alpha) Biomarker Activity (AID 2284230); conditions: primary human B cells with PBMC
# How it was run: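 Compounds were added to a B cell plus PBMC co-culture, and after 24 h secreted TNF-alpha was quantified with Luminex xMAP technology, with responses fitted upward from the DMSO control.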
# [9] = read-out: Vascular cell adhesion molecule 1 (VCAM1), VCAM1 (gene 7412); assay: BSK_MyoF_VCAM1: BioMAP Diversity Plus: MyoF Assay for Vascular cell adhesion molecule 1 (VCAM1) Biomarker Activity (AID 2284231); conditions: primary human lung fibroblasts
# How it was run: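 MyoF system, lung fibroblasts; 24 h post-dose; VCAM-1 by ELISA; gain-of-signal fit vs DMSO baseline.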
# [10] = UKN4_HCS_LUHMES_cell_viability: Viability Assessment in the University of Konstanz (UKN) Leist Lab Neurite Outgrowth Assay in human LUHMES cells (UKN4) (AID 2284232)
# How it was run: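 Fluorescence intensity from high-content imaging of Hoechst H-33342/calcein-AM-stained cells served as the viability read-out. Human LUHMES precursors were differentiated 2 days, replated and treated 24 h; curves were fitted bidirectionally against DMSO.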
# Sequence of Tumor necrosis factor (Homo sapiens) (P01375 whole entry, looked up): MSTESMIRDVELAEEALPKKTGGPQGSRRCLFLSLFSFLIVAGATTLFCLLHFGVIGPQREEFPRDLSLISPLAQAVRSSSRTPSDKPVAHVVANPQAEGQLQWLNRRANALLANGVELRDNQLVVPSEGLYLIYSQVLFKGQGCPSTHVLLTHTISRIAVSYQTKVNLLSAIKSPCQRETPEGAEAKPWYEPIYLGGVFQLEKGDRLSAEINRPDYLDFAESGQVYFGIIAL
structure (smiles),measurement,setting,value
CNC(=O)Oc1cccc2c1OC(C)(C)C2,outcome,[1],inactive
ClC1=C(Cl)C2(Cl)C3C(Cl)C=CC3C1(Cl)C2(Cl)Cl (stereo not drawn),AC50,[2],13400 nM (active)
CC(C)COC(=O)c1ccccc1C(=O)OCC(C)C,outcome,[2],inactive
same,outcome,[1],inactive
CC(C)(C)C(O)(CCc1ccc(Cl)cc1)Cn1cncn1 (stereo not drawn),outcome,[2],inactive
CCCCOC(=O)c1ccccc1C(=O)OCc1ccccc1,outcome,[2],inactive
same,outcome,[1],inactive
COC(=O)Nc1nc2ccccc2[nH]1,outcome,[2],inactive
same,outcome,[1],inactive
OCCOCCO,outcome,[2],inactive
CCNS(=O)(=O)C(F)(F)C(F)(F)C(F)(F)C(F)(F)C(F)(F)C(F)(F)C(F)(F)C(F)(F)F,outcome,[3],inactive
same,AC50,[4],22.5 µM (active) and 30 µM (active)
same,outcome,[5],inactive
same,outcome,[6],inactive
same,AC50,[7],19100 nM (active)
same,outcome,[7],inactive
same,outcome,[8],inactive
same,AC50,[9],30 µM (active) and 40.3 µM (active)
CCC[CH2][Sn]([Cl])([CH2]CCC)[CH2]CCC,AC50,[2],188 nM (active)
same,AC50,[10],159 nM (active)
same,AC50,[1],344 nM (active)
COP(=S)(OC)SCN1C(=O)c2ccccc2C1=O,outcome,[2],inactive
same,outcome,[1],inactive

# Reference: PubChem BioAssay (EPA / NIEHS)
